Calls of active or inactive are those of the source. The calls were made as follows: active = hit-call score of the fitted dose curve at least 0.9, where 1 is the maximum; inactive = score below 0.9.
Experiments:
Conditions in all cases: mRNA level, 48 h; actives raise or lower the signal
[1] = read-out: catalase (CAT), CAT (gene 847); assay: LTEA_HepaRG_CAT: Life Technologies and Expression Analysis (LTEA) Assay for catalase (CAT) using HepaRG (AID 2283452)
Outline: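 HepaRG cells in serum-free induction medium, 0.5% DMSO vehicle, exposed 48 h in duplicate over 8 half-log concentrations from 100 uM. CAT mRNA measured by qRT-PCR, normalized to ACTB, GAPDH, POLR2A; bidirectional fit versus DMSO.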

[2] = read-out: flavin-containing dimethylaniline monooxygenases 3 (FMO3), FMO3 (gene 2328); assay: LTEA_HepaRG_FMO3: Life Technologies and Expression Analysis (LTEA) Assay for flavin-containing dimethylaniline monooxygenases 3 (FMO3) using HepaRG (AID 2283453)
Outline: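 Differentiated HepaRG cells in serum-free induction medium, exposed 48 h in duplicate to 8 half-log concentrations up to 100 uM in 0.5% DMSO. FMO3 mRNA by qRT-PCR, normalized to ACTB, GAPDH, POLR2A; bidirectional fit vs DMSO.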

[3] = read-out: Cytochrome P450 (CYP1A1), CYP1A1 (gene 1543); assay: LTEA_HepaRG_CYP1A1: Life Technologies and Expression Analysis (LTEA) Assay for Cytochrome P450 (CYP1A1) using HepaRG (AID 2283454)
Outline: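 CYP1A1 transcript levels measured by Fluidigm qRT-PCR against three housekeeping genes, 48 h after chemical dosing of human HepaRG cells (highest concentration 100 uM, half-log steps, 0.5% DMSO vehicle). Gain or loss of signal fitted relative to DMSO.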

[4] = read-out: CFLAR gene, CFLAR (gene 8837); assay: LTEA_HepaRG_CFLAR: Life Technologies and Expression Analysis (LTEA) Assay for CFLAR gene using HepaRG (AID 2283455)
Outline: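 Differentiated HepaRG cells in serum-free induction medium were exposed 48 h in duplicate to eight half-log concentrations up to 100 uM in 0.5% DMSO; mRNA measured by TaqMan qRT-PCR, normalized to ACTB, GAPDH, POLR2A; bidirectional fitting versus DMSO.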

[5] = read-out: Forkhead box O1 (FOXO1), FOXO1 (gene 2308); assay: LTEA_HepaRG_FOXO1: Life Technologies and Expression Analysis (LTEA) Assay for Forkhead box O1 (FOXO1) using HepaRG (AID 2283456)
Outline: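 Differentiated HepaRG cells, in serum-free induction medium with 0.5% DMSO, exposed 48 h in duplicate to 8-point half-log series from 100 uM. FOXO1 mRNA measured by TaqMan qRT-PCR, normalized to ACTB, GAPDH, POLR2A; bidirectional fit versus DMSO.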

[6] = read-out: growth arrest and DNA damage 45 (GADD45A), GADD45A (gene 1647); assay: LTEA_HepaRG_GADD45A: Life Technologies and Expression Analysis (LTEA) Assay for growth arrest and DNA damage 45 (GADD45A) using HepaRG (AID 2283458)
Outline: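 Differentiated HepaRG cells exposed 48 h in serum-free induction medium to 8 concentrations, top 100 uM in half-log steps, 0.5% DMSO. GADD45A mRNA quantified by qRT-PCR, normalized to ACTB, GAPDH and POLR2A; bidirectional fit versus DMSO.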

[7] = read-out: Forkhead box O3 (FOXO3), FOXO3 (gene 2309); assay: LTEA_HepaRG_FOXO3: Life Technologies and Expression Analysis (LTEA) Assay for Forkhead box O3 (FOXO3) using HepaRG (AID 2283459)
Outline: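 Differentiated human HepaRG cells, 48 h post-plating, exposed in duplicate for 48 h in serum-free induction medium; 8-point half-log series from 100 uM in 0.5% DMSO. FOXO3 mRNA by TaqMan qRT-PCR, normalized to ACTB/GAPDH/POLR2A; bidirectional fit versus DMSO.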

[8] = read-out: ABC Transporter (ABCB1), ABCB1 (gene 5243); assay: LTEA_HepaRG_ABCB1: Life Technologies and Expression Analysis (LTEA) Assay for ABC Transporter (ABCB1) using HepaRG (AID 2283460)
Outline: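 HepaRG cells exposed in duplicate for 48 h in serum-free induction medium to eight half-log concentrations up to 100 uM in 0.5% DMSO. ABCB1 mRNA quantified by qRT-PCR, normalised to ACTB, GAPDH and POLR2A; fitted bidirectionally versus DMSO.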

[9] = read-out: growth arrest and DNA damage 45 (GADD45B), GADD45B (gene 4616); assay: LTEA_HepaRG_GADD45B: Life Technologies and Expression Analysis (LTEA) Assay for growth arrest and DNA damage 45 (GADD45B) using HepaRG (AID 2283461)
Outline: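 Transcript level quantified by Fluidigm TaqMan qRT-PCR with three housekeeping genes for normalization, analyzed for up- or down-regulation against 0.5% DMSO. HepaRG cultures dosed 48 h at eight half-log concentrations up to 100 uM, duplicates.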

[10] = read-out: ABC Transporter (ABCC3), ABCC3 (gene 8714); assay: LTEA_HepaRG_ABCC3: Life Technologies and Expression Analysis (LTEA) Assay for ABC Transporter (ABCC3) using HepaRG (AID 2283462)
Outline: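 Transcript level by TaqMan qRT-PCR, normalised to three housekeeping genes, fitted in both directions relative to vehicle. Chemicals tested in duplicate at eight half-log concentrations up to 100 uM for 48 h on HepaRG cells (0.5% DMSO).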

[11] = read-out: ABC Transporter (ABCB11), ABCB11 (gene 8647); assay: LTEA_HepaRG_ABCB11: Life Technologies and Expression Analysis (LTEA) Assay for ABC Transporter (ABCB11) using HepaRG (AID 2283463)
Outline: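 Differentiated human HepaRG cells in serum-free induction medium, dosed in duplicate for 48 h. Eight-point half-log series from 100 uM in 0.5% DMSO; ABCB11 mRNA by qRT-PCR, normalized to ACTB, GAPDH, POLR2A, fitted bidirectionally versus DMSO.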

[12] = read-out: ABC Transporter (ABCC2), ABCC2 (gene 1244); assay: LTEA_HepaRG_ABCC2: Life Technologies and Expression Analysis (LTEA) Assay for ABC Transporter (ABCC2) using HepaRG (AID 2283464)
Outline: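 Endpoint is ABCC2 transcript level from qRT-PCR, normalized to three housekeeping genes and fitted bidirectionally relative to DMSO. Human HepaRG cells received test chemical for 48 h at up to 100 uM (8 points, half-log steps, 0.5% DMSO), duplicate wells.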

[13] = read-out: Broad substrate specificity ATP-binding cassette transporter ABCG2 (Homo sapiens) (UniProt Q9UNQ0); assay: LTEA_HepaRG_ABCG2: Life Technologies and Expression Analysis (LTEA) Assay for ABC Transporter (ABCG2) using HepaRG (AID 2283465)
Outline: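 Differentiated HepaRG cells were exposed for 48 h in serum-free induction medium to 8 half-log concentrations, top 100 uM, in 0.5% DMSO. ABCG2 mRNA was measured by qRT-PCR, normalized to ACTB, GAPDH and POLR2A, with bidirectional fitting versus DMSO.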

[14] = read-out: ATP-citrate lyase (ACLY), ACLY (gene 47); assay: LTEA_HepaRG_ACLY: Life Technologies and Expression Analysis (LTEA) Assay for ATP-citrate lyase (ACLY) using HepaRG (AID 2283466)
Outline: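 Differentiated HepaRG cells exposed 48 h in serum-free induction medium to eight half-log concentrations up to 100 uM in 0.5% DMSO, duplicates. Transcript measured by Fluidigm TaqMan qRT-PCR, normalized to ACTB, GAPDH, POLR2A; bidirectional fit versus DMSO.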

[15] = read-out: Peroxisomal acyl-coenzyme A oxidase 1 (ACOX1) gene, ACOX1 (gene 51); assay: LTEA_HepaRG_ACOX1: Life Technologies and Expression Analysis (LTEA) Assay for Peroxisomal acyl-coenzyme A oxidase 1 (ACOX1) gene using HepaRG (AID 2283467)
Outline: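 HepaRG cells, plated 48 h then switched to serum-free induction medium, were exposed in duplicate for 48 h to 8-point half-log concentrations up to 100 uM in 0.5% DMSO. ACOX1 mRNA was measured by qRT-PCR, normalized to ACTB/GAPDH/POLR2A, and fitted bidirectionally versus DMSO.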

[16] = read-out: Alkaline Phosphatase, Placental (ALPP) gene, ALPP (gene 250); assay: LTEA_HepaRG_ALPP: Life Technologies and Expression Analysis (LTEA) Assay for Alkaline Phosphatase, Placental (ALPP) gene using HepaRG (AID 2283468)
Outline: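 ALPP transcript level, measured by qRT-PCR and normalized to three housekeeping genes (ACTB, GAPDH, POLR2A), after 48 h dosing of differentiated HepaRG in serum-free induction medium. Top concentration 100 uM with half-log dilutions (8 points, 0.5% DMSO, duplicates); bidirectional fitting relative to DMSO.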

[17] = read-out: Bcl-2 (BAD) gene, BAD (gene 572); assay: LTEA_HepaRG_BAD: Life Technologies and Expression Analysis (LTEA) Assay for Bcl-2 (BAD) gene using HepaRG (AID 2283469)
Outline: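 Differentiated HepaRG cells were exposed in duplicate in 0.5% DMSO for 48 h to eight-point half-log concentrations up to 100 uM. BAD mRNA was measured by Fluidigm TaqMan qRT-PCR, normalized to ACTB, GAPDH and POLR2A, and fitted bidirectionally against DMSO.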

[18] = read-out: Bcl-2 (BAX) gene, BAX (gene 581); assay: LTEA_HepaRG_BAX: Life Technologies and Expression Analysis (LTEA) Assay for Bcl-2 (BAX) gene using HepaRG (AID 2283470)
Outline: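 Differentiated HepaRG cells exposed 48 h in serum-free induction medium, eight half-log concentrations from 100 uM, in duplicate, 0.5% DMSO vehicle. BAX mRNA by TaqMan qRT-PCR, normalised to ACTB, GAPDH and POLR2A.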

[19] = read-out: adenosine kinase (ADK) gene, ADK (gene 132); assay: LTEA_HepaRG_ADK: Life Technologies and Expression Analysis (LTEA) Assay for adenosine kinase (ADK) gene using HepaRG (AID 2283471)
Outline: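 Read-out is ADK transcript level measured by qRT-PCR and normalised to three housekeeping genes. Cells are human HepaRG, dosed for 48 h at up to 100 uM in 0.5% DMSO. Gain or loss of signal is fitted against DMSO controls.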

Measured: AC50

Chain of Broad substrate specificity ATP-binding cassette transporter ABCG2 (Homo sapiens) (Q9UNQ0 whole entry, looked up): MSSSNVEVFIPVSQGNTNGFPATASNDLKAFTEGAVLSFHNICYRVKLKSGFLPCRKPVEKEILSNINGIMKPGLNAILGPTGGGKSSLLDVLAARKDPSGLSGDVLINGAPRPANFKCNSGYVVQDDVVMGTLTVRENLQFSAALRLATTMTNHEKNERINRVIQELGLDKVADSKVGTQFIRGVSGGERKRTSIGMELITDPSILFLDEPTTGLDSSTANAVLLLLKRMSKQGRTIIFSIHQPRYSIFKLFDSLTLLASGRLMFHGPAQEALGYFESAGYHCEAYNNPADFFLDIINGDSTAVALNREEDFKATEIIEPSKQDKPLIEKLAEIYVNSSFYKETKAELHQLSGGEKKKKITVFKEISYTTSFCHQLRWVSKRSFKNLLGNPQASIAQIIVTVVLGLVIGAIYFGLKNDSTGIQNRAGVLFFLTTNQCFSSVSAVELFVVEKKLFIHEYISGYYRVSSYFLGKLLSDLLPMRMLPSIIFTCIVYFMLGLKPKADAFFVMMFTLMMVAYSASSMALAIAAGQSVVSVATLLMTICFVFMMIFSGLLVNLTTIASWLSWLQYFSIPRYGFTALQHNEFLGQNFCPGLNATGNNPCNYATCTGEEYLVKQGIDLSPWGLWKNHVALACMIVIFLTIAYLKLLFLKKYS

Nc1ccc([N+](=O)[O-])cc1
inactive: [1] | [2] | [4] | [5] | [6] | [7] | [8] | [9] | [10] | [11] | [12] | [13] | [14] | [15] | [16] | [17] | [18] | [19]
active: [3] 50 µM

Cc1ccc(N=C=O)cc1N=C=O
active: [1] 19.7 µM | [2] 31.2 µM | [3] 40.4 µM | [11] 20.2 µM | [14] 12.5 µM
inactive: [4] | [5] | [6] | [7] | [8] | [9] | [10] | [12] | [13] | [15] | [16] | [17] | [18] | [19]

CCCCCOC(=O)c1ccccc1C(=O)OCCCCC
active: [3] 18 µM
inactive: [1] | [2] | [4] | [5] | [6] | [7] | [8] | [9] | [10] | [11] | [12] | [13] | [14] | [15] | [16] | [17] | [18] | [19]

CCC[CH2][Sn]([Cl])([CH2]CCC)[CH2]CCC
inactive: [7] | [9] | [10] | [14] | [17] | [19]
active: [1] 1.66 µM | [2] 2.31 µM | [3] 2.35 µM | [4] 4.12 µM | [5] 18.8 µM | [6] 50 µM | [8] 3.21 µM | [11] 2.06 µM | [12] 3.8 µM | [13] 1.49 µM | [15] 3.11 µM | [16] 3.79 µM | [18] 1.72 µM
